Compounds without any hit were thinned out: in the full panel of roughly 83,000, 20% have a hit.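 Cells were grown in 96-well plates and exposed to the test compound at a single concentration for 48 hours; results are reported as percent growth, with values below 10 considered active.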 Unmarked numbers belong to inactive results. The source made the active and inactive calls.
Key:
Assay in all cases: NCI-60 one-dose screen, 48 h (100 = growth as untreated, 0 = no growth, -100 = all killed)
Settings in all cases: 10 µM unless noted
SR leukemia = system: SR leukemia
RPMI-8226 leukemia = system: RPMI-8226 leukemia
OVCAR-8 ovarian = system: OVCAR-8 ovarian
OVCAR-5 ovarian = system: OVCAR-5 ovarian
OVCAR-4 ovarian = system: OVCAR-4 ovarian
SK-OV-3 ovarian = system: SK-OV-3 ovarian
IGROV1 ovarian = system: IGROV1 ovarian
OVCAR-3 ovarian = system: OVCAR-3 ovarian
HS 578T breast = system: HS 578T breast
NCI/ADR-RES ovarian = system: NCI/ADR-RES ovarian
T-47D breast = system: T-47D breast
BT-549 breast = system: BT-549 breast
MDA-MB-435 melanoma = system: MDA-MB-435 melanoma
SW-620 colon = system: SW-620 colon
MCF7 breast = system: MCF7 breast
HCT-116 colon = system: HCT-116 colon
HCC-2998 colon = system: HCC-2998 colon
KM12 colon = system: KM12 colon

SMILES	growth (SR leukemia)	growth (RPMI-8226 leukemia)	growth (OVCAR-8 ovarian)	growth (OVCAR-5 ovarian)	growth (OVCAR-4 ovarian)	growth (SK-OV-3 ovarian)	growth (IGROV1 ovarian)	growth (OVCAR-3 ovarian)	growth (HS 578T breast)	growth (NCI/ADR-RES ovarian)	growth (T-47D breast)	growth (BT-549 breast)	growth (MDA-MB-435 melanoma)	growth (SW-620 colon)	growth (MCF7 breast)	growth (HCT-116 colon)	growth (HCC-2998 colon)	growth (KM12 colon)
O=C1/C(=C/c2ccccc2)CN(CCC(=O)N2C/C(=C\c3ccccc3)C(=O)/C(=C/c3ccccc3)C2)C/C1=C\c1ccccc1	16.5%	-18.8% (active)	16.9%	91%	67.8%	51.3%	70.6%	32.8%	58.1%	76.1%	26.6%	56.3%	-40.7% (active)	7.07% (active)	-2.24% (active)	-60.6% (active)	26.7%	10.1%
CC(=O)OCC(=O)C1CCC=CC1OC(C)=O (stereo unspecified)	98.9%	100%	97.2%	104%	94.4%	87.9%	102%	107%	110%	100%	87.8%	103%	98.3%	111%	105%	100%	102%	99.7%
CN1CCN(Cc2ccc(NC(=O)c3[nH]ncc3Nc3ncnc4[nH]ccc34)cc2)CC1	-17% (active)	-10.4% (active)	6.62% (active)	11.6%	-21.7% (active)	18.5%	16.4%	-57.6% (active)	-3.22% (active)	71.2%	21.7%	-76.2% (active)	8.18% (active)	5.63% (active)	9.25% (active)	2.81% (active)	-14.2% (active)	3.42% (active)
CC(=O)O[C@H]1CC[C@]2(C)[C@H]3CC[C@@H]4[C@H]5[C@H](C(C)C)CC[C@]5(C(=O)OCC(CO)(CO)N=C(N)N)CC[C@@]4(C)[C@]3(C)CC[C@H]2C1(C)C	-13.6% (active)	4.55% (active)	-31.9% (active)	99.1%	87.9%	91.2%	24.3%	18.9%	93.7%	76.8%	44.6%	108%	22.6%	-71.5% (active)	4.01% (active)	-76.1% (active)	-60.9% (active)	17.4%
c1ccc(Sc2ncnc3ccccc23)cc1	25.5%	20.9%	82.1%	98.4%	76%	112%	77.9%	71.2%	77.9%	83.5%	63.8%	51.6%	38.1%	84.9%	63.8%	72%	107%	86.1%
COc1ccc(/C=C2\N=C3SC=C(N)N3C2=O)cc1	-21.3% (active)	-28.8% (active)	35.7%	59.9%	21.5%	45.6%	9.81% (active)	24.2%	50.4%	42.3%	9.75% (active)	11.8%	9.59% (active)	21.9%	13.4%	-6.91% (active)	40.9%	46.9%
CC(=O)C1=C(O)C=C2Oc3c(C(=O)/C=C/c4cc(C(F)(F)F)cc(C(F)(F)F)c4)c(O)c(C)c(O)c3[C@]2(C)C1=O	-29.3% (active)	-18.8% (active)	-29.1% (active)	-6.52% (active)	12.5%	-32.9% (active)	-6.87% (active)	-50.5% (active)	-12.2% (active)	-48.2% (active)	-18.7% (active)	-29.6% (active)	-33.9% (active)	-10.2% (active)	-42% (active)	-30% (active)	-87.4% (active)	-46% (active)
OC(c1cccc(C(F)(F)F)c1)c1cnccc1NC1CCCCCC1 (stereo unspecified)	-14.7% (active)	-30.1% (active)	58.2%	79.8%	52.7%	71.4%	44.2%	57.5%	64.4%	39.2%	-3.18% (active)	71.4%	32.6%	3.19% (active)	-6.03% (active)	14.4%	-70.1% (active)	3.96% (active)
O=C1/C(=C/c2ccc(Cl)c(Cl)c2)CN(C(=O)CCN2CCC(=NO)CC2)C/C1=C\c1ccc(Cl)c(Cl)c1	-14% (active)	-37.2% (active)	-95.5% (active)	-71.3% (active)	-96.6% (active)	-55.7% (active)	-63.3% (active)	-97.8% (active)	-28.5% (active)	-60.2% (active)	-79.9% (active)	-87.9% (active)	-93.8% (active)	-62.9% (active)	-53.8% (active)	-47.1% (active)	-77.1% (active)	-80.9% (active)
Cc1cc(=O)oc2cc(Oc3nc(-c4cccs4)cn4c(-c5cccs5)cnc34)ccc12	45.6%	70.3%	52.5%	93.8%	54.1%	90.6%	79.2%	68%	67.6%	53.4%	54.7%	25%	61.3%	56.7%	59.9%	58.7%	78.1%	59.6%
NC(CC(=O)O)C(=O)OCc1ccccc1 (stereo unspecified)	107%	98.7%	101%	101%	89.6%	82.9%	105%	110%	101%	101%	83.8%	108%	86.3%	107%	104%	96.9%	104%	106%
COc1cc(NCCCCN=C(N)N)c2ncccc2c1	116%	87.7%	60.8%	86.7%	-99.4% (active)	88.3%	56.8%	8.54% (active)	94%	104%	18%	54.4%	104%	80.8%	-48% (active)	79.1%	84.3%	47.5%
Cc1ccc2c(c1)n([O-])c1cc(Cl)ccc1[n+]2=O	5.98% (active)	104%	108%	102%	82.6%	122%	101%	92.6%	135%	104%	93.9%	108%	96.8%	119%	108%	84.2%	120%	105%
O=C1c2cccnc2C(=O)c2c1c(C(=O)OCCN1CCOCC1)c1ccccn21	-10.1% (active)	10.1%	9.13% (active)	-9.33% (active)	24.2%	-0.946% (active)	1.32% (active)	-6.91% (active)	30.3%	5.58% (active)	9.37% (active)	-13.3% (active)	-36% (active)	6.61% (active)	-45.9% (active)	-1.07% (active)	10.7%	22.2%
COc1ccc(/C=c2/c(=O)[nH]c3nc4sc(C)c(C)c4c(=O)n23)cc1	53.9%	82.9%	77.8%	105%	81.8%	102%	97.8%	101%	99.6%	79.3%	92.7%	85.1%	86.8%	107%	93.6%	93.1%	113%	99.2%
CCCCCCNC(=O)Oc1ccc(/C(=C(\C)c2ccccc2)c2ccc(OCCN(CC)CC)cc2)cc1	1.65% (active)	22.1%	63.5%	76.9%	64.4%	74.3%	59.2%	66.9%	36.4%	70.6%	35.5%	71.8%	45.6%	18.8%	16.1%	30.2%	60%	37.8%
COc1cc(NCCCCCN=C(N)NC(N)=NC(C)C)c2ncccc2c1	46.3%	37.6%	23.8%	71.5%	-16.7% (active)	83.3%	-13.1% (active)	-39.8% (active)	64%	99.5%	24.6%	-0.951% (active)	69.2%	25.2%	-91.6% (active)	-4.52% (active)	11%	3.06% (active)
